Compounds with a hit are over-represented: about 2.7% of the library has one in this group of screens.
KDM5B inh: Primary screen for KDM5B Histone Demethylases FDH-coupled qHTS. Potency, µM (highest dose often 57.7 µM), actives largely listed as inhibitors. 220,000 tested, 2.6% active. KDM5B demethylase, FDH-coupled NADH fluorescence (FDH is formaldehyde dehydrogenase). AID 1347165, 2019; active means well fitted inhibition curve with a large enough effect; inconclusive means small, poorly fitted or top-dose-only effect; inactive means no such curve, though single readings can be large or run the other way; further: potency means the concentration at half of the fitted maximal effect; 0% is about no effect; nearly all actives have a fitted effect of over 70% in size
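Here, H3K4me3 peptide (12.5 µM in substrate mix) is demethylated by KDM5BΔAP, 200 nM final, after 10 min compound exposure. Formaldehyde product is coupled through FDH (0.25 U/mL in mix) to NADH fluorescence; 30-min ΔRFU feeds dose-response curves.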
IP6K1 inhibitor: Primary qHTS assay for small molecule inhibitors of Inositol hexaphosphate kinase 1 (IP6K1); activity change, % (series mostly up to about 58 µM); AID 1645851, 2021; 140,000 tested, 0.81% active; IP6K1 kinase, ADP-Glo luminescence, 2 h; active compounds read low; in the data active means activity change below about -25%; further: on the % scale 0 is the no-effect control and ±100 the full control effect
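ADP-Glo luminescence measures ADP made by human IP6K1 during a 2 h RT reaction with ATP/IP6 (mix at 1.3 mM/130 uM); top library doses 57.5 and 19.1 uM final.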
* hit, by the source's call; i = inactive; ? = inconclusive; nt = no result given.

SMILES | KDM5B inh | IP6K1 inhibitor
COc1cccc2cc(-c3nc(-c4ccc(Cl)cc4)no3)c(=O)oc12 | i | nt
CC(C)c1ccc(S(=O)(=O)c2nnn3c2nc(N2CCCCC2)c2ccccc23)cc1 | 89.1µM* | 10.2
O=C(NCc1cccnc1)c1nc(-c2ccccc2)cc2[nH]ccc12 | 35.5µM* | -7.6
Cc1ccccc1CC(=O)NC1CCCC1 | i | nt
COCCN(Cc1ccccn1)Cc1cc(=O)c2cc(C)cc(C)c2[nH]1 | 28.2µM* | -3.2
CCOCc1ccccc1CNS(=O)(=O)c1cc(Cl)cc(Cl)c1 | i | nt
CN(C)CCOc1ccccc1-c1ccc(C#N)cc1 | 31.6µM* | 8.5
Cn1ccc2c(C(=O)NCC3CCC(=O)N3)nc(-c3ccccc3)cc21 (stereo not given) | i | 9.9
CCCC(=O)N1Cc2ccccc2CC2(CCCCN2CC)C1 (stereo not given) | 56.2µM* | -18.3
Cc1cc(C)n(Cc2ccc(C(=O)NN)o2)n1 | i | nt
Cc1ccc(NC(=O)c2cc(-c3ccc[nH]3)n[nH]2)cc1F | i | -5.5
Cc1cncc(-c2ccccc2OCCN(C)C)c1 | i | 11.9
COc1ccc(-c2nnc3sc(-c4cc(C(C)(C)C)nn4C)nn23)cc1OC | i | nt
O=C(N[C@@H]1C[C@H](Cn2cc(CN3CCS(=O)(=O)CC3)nn2)[C@@H](O)[C@H]1O)C1CCCC1 | ? | -3.8
O=C(c1ccc(-c2ncc3cnc(C4=CCOCC4)cn23)cc1)N1CC[S+](=O)([O-])CC1 | 35.5µM* | -12.3
O=C(NCC1CCN(c2cc(-c3ccccc3)[nH]n2)CC1)c1ccc[nH]c1=O | 31.6µM* | 8.4
COc1ccc(CCC(=O)N2CCN(C(=O)c3nnn4c3COC(c3ccccc3)C4)CC2)cc1 (stereo not given) | i | 0.9
CCCNC(=O)CSc1ncc(-c2ccc(Br)cc2)o1 | i | nt
CCCCc1ccc(-n2nnnc2SCC(=O)Nc2ccc(NC(C)=O)cc2)cc1 | i | nt
COc1ccc(C(=O)NNC(=O)COCC(=O)Nc2ccc(C#N)cc2)cc1 | i | nt
COc1cc(F)ccc1-c1cc(C(=O)NCc2c(C)cc(C)[nH]c2=O)c2c(c1)ncn2C | ? | -1.3
O=C(Nc1ccc(Cl)cc1)NC1CCCN(Cc2ccc(-c3cncnc3)cc2)C1 (stereo not given) | nt | 0.2
CC(C)CNc1ccc2nncn2n1 | ? | -3.2
Cc1cn2nc(-c3nc(C4CCCN(C(=O)Cc5ccsc5)C4)no3)cc2c(=O)[nH]1 (stereo not given) | i | 4.6
CC(C)CNC(=O)NC(=O)CSc1nc2ccccc2c(=O)n1-c1ccccc1F | i | nt
SMILES | KDM5B inh | IP6K1 inhibitor
CC(C)c1noc(-c2ccn3c(CNC(=O)c4ccc(F)c(Cl)c4)nnc3c2)n1 | ? | 10.0
COc1cccc(Oc2coc3cc(OC(=O)c4ccc5c(c4)OCO5)ccc3c2=O)c1 | i | nt
O=C(NCc1cccs1)c1ccc2c(c1)n(Cc1cccc(F)c1)c(=O)c1ccnn12 | 28.2µM* | -8.7
Cc1cccc(C)c1-c1nc(C(=O)NCc2ccsc2)n2ccccc12 | 31.6µM* | -0.7
Cc1cnc2c(S(=O)(=O)NCC(C)(C)N3CCOCC3)cccc2c1 | i | nt
Cc1ccc(NC(=O)c2cc(C)nc3ccccc23)nc1 | i | nt
COc1ccc(CC(=O)N2CC[C@@H](CC(=O)O)[C@@H](CC3=NCCc4cc(OC)c(OC)cc43)C2)cc1 | 31.6µM* | 15.4
COCc1ccc2c(c1)c(OC(C)(C)C(=O)Nc1cc(C)nn1C)nn2CCC(C)C | ? | 5.2
CC(C)c1nnc2ccc(NCc3ccc(Cl)cc3)nn12 | i | nt
Cn1ccc2c(C(=O)NCc3cccnc3)nc(-c3ccccc3C#N)cc21 | 12.6µM* | -6.7
CCCCC1CCC(c2nc(C#N)c(N3CCN(CC)CC3)o2)CC1 (stereo not given) | i | nt
Cc1cc(Cl)ccc1NC(=O)COc1ncnc2ccc(Br)cc12 | i | nt
Cc1ccc2c(C(=O)NCCc3cccs3)cc(NC(=O)C3CCC3)cc2n1 | ? | 12.3
N#Cc1ccc2nc([C@H]3CCN(Cc4ccccn4)C3)[nH]c2c1 | 35.5µM* | 6.9
Cc1c(-c2ccccc2)[nH]c2c(CNC(=O)CN3C(=O)CNC3=O)cc(Cl)cc12 | ? | -8.1
CCCCCCn1c(SCCCCC)nc2c1c(=O)[nH]c(=O)n2C | i | nt
Cc1ccc(-c2cnc(CCC(=O)Nc3ccc(Cl)cc3F)o2)cc1 | i | nt
CC(C)C(=O)N1N=C(c2ccc3c(c2)OCO3)CC1c1ccc2nccnc2c1 (stereo not given) | i | nt
Cc1ccc(C(=O)N2CCCC(N3C(=O)c4c(c(C)nn4-c4ccccc4)C3C)C2)cc1 (stereo not given) | nt | 1.9
